Laboratory results as given in the supplement of paper PMC11732987, “Enantioselective OTUD7B fragment discovery through chemoproteomics screening and high-throughput optimisation” (Communications Chemistry, 2025).

Tests used:
Assay in all cases: log2 ratio of Biotin-Ahx-Ub-VS probe labelling (fragment/DMSO); higher = less target engagement (more negative = stronger competition), active = hit call of the paper (q ≤ 0.05, log2 ratio ≤ -1)
Settings in all cases: compound concentration: 200 uM; treatment time: 3 h
USP34 = USP34 (UniProt Q70CQ2)
Sequence of USP34 (Q70CQ2 whole entry, the tested form may be a part): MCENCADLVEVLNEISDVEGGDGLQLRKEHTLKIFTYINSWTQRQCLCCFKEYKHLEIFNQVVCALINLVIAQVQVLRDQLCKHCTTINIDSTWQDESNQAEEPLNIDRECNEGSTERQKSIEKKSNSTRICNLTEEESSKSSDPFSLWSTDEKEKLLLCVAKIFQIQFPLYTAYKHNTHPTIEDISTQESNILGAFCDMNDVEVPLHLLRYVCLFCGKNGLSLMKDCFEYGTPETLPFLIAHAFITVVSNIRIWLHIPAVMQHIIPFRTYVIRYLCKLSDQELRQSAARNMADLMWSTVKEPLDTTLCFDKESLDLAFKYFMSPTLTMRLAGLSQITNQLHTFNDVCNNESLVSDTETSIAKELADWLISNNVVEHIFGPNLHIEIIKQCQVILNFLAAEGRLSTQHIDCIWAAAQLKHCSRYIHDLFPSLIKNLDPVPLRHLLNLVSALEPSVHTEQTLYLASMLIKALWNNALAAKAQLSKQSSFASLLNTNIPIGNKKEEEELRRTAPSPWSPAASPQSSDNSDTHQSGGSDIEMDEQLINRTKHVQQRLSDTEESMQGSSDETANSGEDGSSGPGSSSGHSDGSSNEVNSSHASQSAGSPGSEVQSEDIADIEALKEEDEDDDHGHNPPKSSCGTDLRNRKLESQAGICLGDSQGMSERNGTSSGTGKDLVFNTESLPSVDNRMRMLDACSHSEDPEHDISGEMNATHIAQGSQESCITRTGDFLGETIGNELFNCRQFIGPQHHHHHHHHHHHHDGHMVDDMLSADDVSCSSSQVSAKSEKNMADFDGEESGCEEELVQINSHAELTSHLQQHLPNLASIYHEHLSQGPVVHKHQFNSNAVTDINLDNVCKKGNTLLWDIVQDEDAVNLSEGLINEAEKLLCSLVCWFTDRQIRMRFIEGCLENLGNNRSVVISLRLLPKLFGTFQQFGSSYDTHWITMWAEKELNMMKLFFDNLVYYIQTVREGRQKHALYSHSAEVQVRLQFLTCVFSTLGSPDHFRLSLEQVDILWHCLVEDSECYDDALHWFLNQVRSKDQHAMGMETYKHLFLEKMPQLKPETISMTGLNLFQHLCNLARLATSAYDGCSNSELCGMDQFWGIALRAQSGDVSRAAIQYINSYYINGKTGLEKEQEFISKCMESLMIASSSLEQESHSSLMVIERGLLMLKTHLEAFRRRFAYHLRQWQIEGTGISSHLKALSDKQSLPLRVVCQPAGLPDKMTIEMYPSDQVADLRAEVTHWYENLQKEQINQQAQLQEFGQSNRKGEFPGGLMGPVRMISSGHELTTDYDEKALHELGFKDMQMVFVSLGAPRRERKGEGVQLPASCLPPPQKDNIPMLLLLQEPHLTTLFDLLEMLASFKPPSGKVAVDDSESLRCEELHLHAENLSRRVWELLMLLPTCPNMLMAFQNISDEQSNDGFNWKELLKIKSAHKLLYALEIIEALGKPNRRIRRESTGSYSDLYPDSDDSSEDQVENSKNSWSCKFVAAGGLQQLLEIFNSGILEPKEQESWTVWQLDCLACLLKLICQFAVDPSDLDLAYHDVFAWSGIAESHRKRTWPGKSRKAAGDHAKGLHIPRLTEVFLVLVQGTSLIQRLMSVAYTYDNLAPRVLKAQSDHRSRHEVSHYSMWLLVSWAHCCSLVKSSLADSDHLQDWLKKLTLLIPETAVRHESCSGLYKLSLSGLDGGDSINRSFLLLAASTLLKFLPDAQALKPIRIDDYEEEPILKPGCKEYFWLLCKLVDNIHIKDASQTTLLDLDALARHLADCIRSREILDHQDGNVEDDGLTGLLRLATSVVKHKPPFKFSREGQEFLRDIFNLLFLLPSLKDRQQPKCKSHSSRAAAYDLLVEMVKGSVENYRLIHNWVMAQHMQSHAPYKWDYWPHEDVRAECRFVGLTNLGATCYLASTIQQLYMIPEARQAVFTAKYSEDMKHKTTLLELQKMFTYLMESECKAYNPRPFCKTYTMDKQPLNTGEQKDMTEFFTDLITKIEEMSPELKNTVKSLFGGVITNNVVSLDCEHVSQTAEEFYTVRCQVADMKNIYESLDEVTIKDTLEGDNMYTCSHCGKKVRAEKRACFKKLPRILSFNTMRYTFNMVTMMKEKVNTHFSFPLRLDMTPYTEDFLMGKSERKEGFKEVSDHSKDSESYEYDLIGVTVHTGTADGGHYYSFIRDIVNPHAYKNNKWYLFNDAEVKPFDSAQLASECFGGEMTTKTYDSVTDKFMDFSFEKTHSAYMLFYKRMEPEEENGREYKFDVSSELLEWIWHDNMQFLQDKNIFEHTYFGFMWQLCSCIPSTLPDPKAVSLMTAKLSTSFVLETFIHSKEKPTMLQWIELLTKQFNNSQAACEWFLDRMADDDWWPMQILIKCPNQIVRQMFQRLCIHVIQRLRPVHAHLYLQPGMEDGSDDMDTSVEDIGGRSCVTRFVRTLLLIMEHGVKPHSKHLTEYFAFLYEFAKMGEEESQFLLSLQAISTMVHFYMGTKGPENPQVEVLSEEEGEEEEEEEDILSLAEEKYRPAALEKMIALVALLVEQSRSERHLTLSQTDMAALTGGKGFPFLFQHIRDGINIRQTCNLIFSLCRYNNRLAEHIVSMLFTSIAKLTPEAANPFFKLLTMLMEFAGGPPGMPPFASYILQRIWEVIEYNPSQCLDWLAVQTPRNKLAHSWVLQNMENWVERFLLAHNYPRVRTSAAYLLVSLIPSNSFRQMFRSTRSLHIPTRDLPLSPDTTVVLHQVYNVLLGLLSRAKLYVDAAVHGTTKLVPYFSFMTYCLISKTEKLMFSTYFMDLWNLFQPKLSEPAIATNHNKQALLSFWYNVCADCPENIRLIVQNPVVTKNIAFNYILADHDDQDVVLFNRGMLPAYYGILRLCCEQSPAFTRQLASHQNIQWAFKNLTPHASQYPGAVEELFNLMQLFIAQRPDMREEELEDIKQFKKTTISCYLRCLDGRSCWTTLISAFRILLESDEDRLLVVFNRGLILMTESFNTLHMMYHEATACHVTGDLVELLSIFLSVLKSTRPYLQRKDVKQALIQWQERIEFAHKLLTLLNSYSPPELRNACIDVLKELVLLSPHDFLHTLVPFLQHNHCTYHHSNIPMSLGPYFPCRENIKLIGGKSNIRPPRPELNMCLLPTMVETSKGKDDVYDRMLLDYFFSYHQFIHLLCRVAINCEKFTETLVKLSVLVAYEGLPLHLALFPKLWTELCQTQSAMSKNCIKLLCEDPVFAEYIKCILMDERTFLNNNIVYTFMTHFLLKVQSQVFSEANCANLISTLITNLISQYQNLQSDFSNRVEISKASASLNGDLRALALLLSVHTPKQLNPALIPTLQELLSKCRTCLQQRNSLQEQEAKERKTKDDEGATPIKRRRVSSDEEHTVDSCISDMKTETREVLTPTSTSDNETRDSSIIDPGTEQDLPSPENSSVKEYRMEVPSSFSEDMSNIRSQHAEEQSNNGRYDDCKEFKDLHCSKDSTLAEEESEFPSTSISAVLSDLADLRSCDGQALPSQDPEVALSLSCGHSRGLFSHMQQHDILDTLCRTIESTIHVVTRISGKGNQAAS
Procedure, shortened: (§1)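 Fragment (200 µM) or vehicle was incubated for 3 h with triplicate HEK293T lysate samples of 495 µg, which were then treated with Biotin-Ahx-Ub-VS at 0.5 µM final for 1 h. Labelled DUBs were enriched on NeutrAvidin, digested with LysC and trypsin, and analysed by diaPASEF LC-MS/MS. Values are average log2 fragment/vehicle ratios from an unpaired t-test on global-median-normalised Spectronaut label-free quantities, using proteins with ≥2 unique peptides.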

USP36 = target: T1, USP36 (UniProt Q9P275)
T1 sequence (whole entry): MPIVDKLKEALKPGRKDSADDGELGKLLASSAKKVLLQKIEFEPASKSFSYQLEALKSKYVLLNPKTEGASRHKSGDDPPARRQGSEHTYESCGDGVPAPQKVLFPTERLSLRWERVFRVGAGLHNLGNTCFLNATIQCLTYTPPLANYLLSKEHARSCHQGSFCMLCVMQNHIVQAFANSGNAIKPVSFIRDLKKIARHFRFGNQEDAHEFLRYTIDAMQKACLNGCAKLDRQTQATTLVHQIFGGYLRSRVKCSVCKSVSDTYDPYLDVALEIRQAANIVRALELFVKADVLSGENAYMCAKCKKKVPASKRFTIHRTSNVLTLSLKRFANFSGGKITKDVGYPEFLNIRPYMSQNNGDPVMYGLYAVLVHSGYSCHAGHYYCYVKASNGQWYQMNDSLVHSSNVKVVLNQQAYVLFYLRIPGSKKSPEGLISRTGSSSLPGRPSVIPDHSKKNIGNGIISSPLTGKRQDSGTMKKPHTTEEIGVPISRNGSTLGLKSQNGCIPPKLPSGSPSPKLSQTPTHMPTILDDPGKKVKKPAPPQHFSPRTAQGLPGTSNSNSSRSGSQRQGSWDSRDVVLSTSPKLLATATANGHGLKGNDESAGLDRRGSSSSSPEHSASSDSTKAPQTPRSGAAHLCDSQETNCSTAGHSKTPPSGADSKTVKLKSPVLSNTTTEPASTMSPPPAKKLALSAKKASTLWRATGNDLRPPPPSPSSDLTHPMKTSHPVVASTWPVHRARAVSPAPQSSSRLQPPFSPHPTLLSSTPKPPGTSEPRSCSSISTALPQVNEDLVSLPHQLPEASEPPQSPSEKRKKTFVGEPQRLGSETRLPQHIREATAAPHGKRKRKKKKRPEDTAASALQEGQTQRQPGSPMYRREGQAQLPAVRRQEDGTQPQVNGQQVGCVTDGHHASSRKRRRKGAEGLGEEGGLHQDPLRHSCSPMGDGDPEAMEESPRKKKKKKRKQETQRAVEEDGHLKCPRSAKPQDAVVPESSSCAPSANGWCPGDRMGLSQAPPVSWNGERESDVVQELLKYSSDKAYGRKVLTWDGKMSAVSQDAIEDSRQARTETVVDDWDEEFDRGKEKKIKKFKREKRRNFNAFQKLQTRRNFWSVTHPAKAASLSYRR
Procedure, shortened: as §1

USP38 = target: T2, USP38 (UniProt Q8NB14)
T2 sequence (whole entry): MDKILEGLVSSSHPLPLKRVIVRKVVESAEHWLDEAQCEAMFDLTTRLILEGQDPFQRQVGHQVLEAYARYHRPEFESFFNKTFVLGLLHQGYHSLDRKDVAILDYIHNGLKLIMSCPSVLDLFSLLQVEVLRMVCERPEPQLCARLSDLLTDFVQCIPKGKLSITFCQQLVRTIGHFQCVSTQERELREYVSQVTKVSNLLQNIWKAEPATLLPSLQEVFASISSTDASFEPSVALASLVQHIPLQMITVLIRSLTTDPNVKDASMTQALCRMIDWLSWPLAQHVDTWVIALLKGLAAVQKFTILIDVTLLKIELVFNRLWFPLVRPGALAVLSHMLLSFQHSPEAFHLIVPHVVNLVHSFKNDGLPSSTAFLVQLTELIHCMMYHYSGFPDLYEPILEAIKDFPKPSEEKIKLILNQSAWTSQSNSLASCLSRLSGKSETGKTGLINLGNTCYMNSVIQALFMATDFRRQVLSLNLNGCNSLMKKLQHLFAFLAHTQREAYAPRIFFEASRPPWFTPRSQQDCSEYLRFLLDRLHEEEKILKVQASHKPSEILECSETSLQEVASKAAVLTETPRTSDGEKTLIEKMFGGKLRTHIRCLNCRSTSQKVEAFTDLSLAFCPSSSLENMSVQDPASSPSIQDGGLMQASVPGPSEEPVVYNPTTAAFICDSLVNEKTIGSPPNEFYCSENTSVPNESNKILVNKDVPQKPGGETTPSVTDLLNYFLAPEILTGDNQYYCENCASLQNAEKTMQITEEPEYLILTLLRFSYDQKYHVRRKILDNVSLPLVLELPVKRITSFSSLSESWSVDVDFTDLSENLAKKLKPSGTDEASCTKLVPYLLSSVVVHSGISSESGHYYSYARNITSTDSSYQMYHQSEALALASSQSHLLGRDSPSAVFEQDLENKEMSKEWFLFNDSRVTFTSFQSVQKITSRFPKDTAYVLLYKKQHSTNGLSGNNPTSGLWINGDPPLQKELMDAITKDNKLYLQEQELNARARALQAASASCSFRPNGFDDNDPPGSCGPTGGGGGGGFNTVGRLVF
Procedure, shortened: as §1

USP39 = target: T3, USP39 (UniProt Q53GS9)
T3 sequence (whole entry): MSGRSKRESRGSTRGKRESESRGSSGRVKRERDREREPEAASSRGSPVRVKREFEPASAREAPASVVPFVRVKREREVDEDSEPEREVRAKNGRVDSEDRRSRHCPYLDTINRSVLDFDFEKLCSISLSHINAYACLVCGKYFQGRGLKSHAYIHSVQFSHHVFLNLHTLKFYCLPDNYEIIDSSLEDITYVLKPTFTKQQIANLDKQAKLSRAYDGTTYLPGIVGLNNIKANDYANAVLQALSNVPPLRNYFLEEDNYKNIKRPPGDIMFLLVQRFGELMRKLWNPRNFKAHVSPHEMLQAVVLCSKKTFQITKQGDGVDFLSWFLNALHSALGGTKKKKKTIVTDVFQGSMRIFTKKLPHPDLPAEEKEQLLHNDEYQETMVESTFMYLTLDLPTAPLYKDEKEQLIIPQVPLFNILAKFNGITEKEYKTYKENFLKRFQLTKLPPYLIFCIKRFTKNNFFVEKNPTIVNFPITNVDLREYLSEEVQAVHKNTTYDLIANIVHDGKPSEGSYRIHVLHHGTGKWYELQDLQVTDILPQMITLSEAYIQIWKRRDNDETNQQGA
Procedure, shortened: as §1

USP4 = target: T4, USP4 (UniProt Q13107)
T4 sequence (whole entry): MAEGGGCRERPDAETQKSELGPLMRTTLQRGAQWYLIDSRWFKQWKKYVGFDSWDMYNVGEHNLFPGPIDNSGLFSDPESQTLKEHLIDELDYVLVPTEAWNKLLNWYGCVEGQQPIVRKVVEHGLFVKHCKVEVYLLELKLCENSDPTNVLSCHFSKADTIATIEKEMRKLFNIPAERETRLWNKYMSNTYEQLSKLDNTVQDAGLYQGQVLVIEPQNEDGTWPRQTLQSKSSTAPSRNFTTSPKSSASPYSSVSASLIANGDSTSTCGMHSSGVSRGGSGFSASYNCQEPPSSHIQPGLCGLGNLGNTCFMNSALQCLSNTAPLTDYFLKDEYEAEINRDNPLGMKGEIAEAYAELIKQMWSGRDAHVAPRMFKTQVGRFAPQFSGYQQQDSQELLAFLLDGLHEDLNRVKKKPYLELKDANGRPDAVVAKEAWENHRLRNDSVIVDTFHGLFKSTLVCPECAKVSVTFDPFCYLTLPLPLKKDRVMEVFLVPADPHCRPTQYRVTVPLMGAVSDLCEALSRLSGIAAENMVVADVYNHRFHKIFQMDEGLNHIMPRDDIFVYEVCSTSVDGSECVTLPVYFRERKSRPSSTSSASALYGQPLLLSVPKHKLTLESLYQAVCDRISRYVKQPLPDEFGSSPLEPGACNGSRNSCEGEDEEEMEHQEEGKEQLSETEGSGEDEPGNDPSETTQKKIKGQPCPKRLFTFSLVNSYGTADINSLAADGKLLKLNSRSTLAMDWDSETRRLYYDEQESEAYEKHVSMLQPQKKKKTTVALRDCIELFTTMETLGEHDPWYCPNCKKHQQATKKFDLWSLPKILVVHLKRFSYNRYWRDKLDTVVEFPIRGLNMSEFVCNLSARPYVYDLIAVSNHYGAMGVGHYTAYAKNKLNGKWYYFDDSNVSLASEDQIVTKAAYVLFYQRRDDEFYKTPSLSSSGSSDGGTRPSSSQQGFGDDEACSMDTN
Procedure, shortened: as §1

Measured: log2 ratio of Biotin-Ahx-Ub-VS probe labelling

O=C(CCl)Nc1ccc(Cl)c(F)c1
inactive: USP34 -0.317 | USP36 -0.136 | USP38 -0.0529 | USP39 4.5e-05 | USP4 -0.159
